This passage reports z-score results from PubChem BioAssay AID488969 (Vanderbilt High Throughput Screening Facility, 2010).

SMILES strings stand for the structures. In all, about 110,000 compounds were measured (“z-score”: median about -0.1, highest 2% from about 2 on). Shown is part of a subset that was picked to be rich in the highest values. Calls of active or inactive are those of the source.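 The calls were made as follows: active = z-score in the third read window above 3 or below -3; inactive = the rest.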

For this test, the target named is Metabotropic glutamate receptor 8 (Rattus norvegicus) (UniProt P70579). The experiment in a line: rat mGluR8 modulators via GIRK flux, primary screen, cell-based, thallium flux, HTS (AID 488969). To be noted: HEK293 rat mGluR8, GIRK (G protein-gated inwardly rectifying potassium channel) thallium flux, FluoZin2; at 10 µM; stronger effect = higher value; submaximal glutamate (EC20) added with thallium.
Metabotropic glutamate receptor 8 (Rattus norvegicus), sequence (P70579 whole entry, looked up): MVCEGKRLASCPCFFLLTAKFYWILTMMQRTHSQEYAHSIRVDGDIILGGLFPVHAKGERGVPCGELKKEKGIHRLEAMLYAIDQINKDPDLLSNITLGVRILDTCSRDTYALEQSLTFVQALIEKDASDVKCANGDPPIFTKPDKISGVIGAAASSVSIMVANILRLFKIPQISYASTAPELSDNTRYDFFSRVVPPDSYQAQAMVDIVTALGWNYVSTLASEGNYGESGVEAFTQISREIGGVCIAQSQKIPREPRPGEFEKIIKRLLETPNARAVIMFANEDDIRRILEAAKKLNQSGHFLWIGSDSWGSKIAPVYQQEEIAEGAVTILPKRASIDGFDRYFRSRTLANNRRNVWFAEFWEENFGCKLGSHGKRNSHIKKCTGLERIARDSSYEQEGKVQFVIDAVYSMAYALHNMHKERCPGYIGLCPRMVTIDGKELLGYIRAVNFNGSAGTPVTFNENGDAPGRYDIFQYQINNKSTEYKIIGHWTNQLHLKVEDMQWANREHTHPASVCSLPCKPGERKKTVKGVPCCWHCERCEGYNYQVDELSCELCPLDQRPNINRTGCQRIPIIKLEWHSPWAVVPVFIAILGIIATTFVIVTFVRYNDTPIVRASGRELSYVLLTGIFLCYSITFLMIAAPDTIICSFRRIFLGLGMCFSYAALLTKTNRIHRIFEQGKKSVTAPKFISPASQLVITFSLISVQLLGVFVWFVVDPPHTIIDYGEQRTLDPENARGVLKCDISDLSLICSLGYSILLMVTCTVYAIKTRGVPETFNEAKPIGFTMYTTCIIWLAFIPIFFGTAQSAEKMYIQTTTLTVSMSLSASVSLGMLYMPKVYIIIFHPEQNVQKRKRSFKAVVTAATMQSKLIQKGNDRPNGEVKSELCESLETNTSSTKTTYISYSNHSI
The compound `Cn1c(=O)c2c(nc(SCC(=O)NCc3ccco3)n2C)n(C)c1=O` gave a z-score of 0.332.
Then `CC12CC(NC(=O)N1c1cccc(C(=O)N3CCN(c4ccccc4)CC3)c1)c1ccccc1O2` (configuration not stated), with -0.354; and `COc1cccc(-c2nnc(Nc3nc4c(F)cccc4s3)o2)c1`, with 17.4 (active).
As to `CC(C)(C)c1ccc(OCCON2C(=O)CCC2=O)c(Cl)c1`, the z-score was 3.08 (active).
Take `Cc1cc(C)c(C)c(S(=O)(=O)NCc2ccc(C(=O)N3CCCCC3)cc2)c1C`: the z-score worked out at 0.249.
As for `CC12CCC(C(=O)N3CCc4ccccc43)(CC1=O)C2(C)C` (configuration not stated), the z-score was 0.155.
Take `Cc1nn(C)c(C)c1S(=O)(=O)N(CC(=O)NC1CCCCCC1)c1ccc(C(C)C)cc1`: the z-score is -0.146.
Consider `Cc1ccc(/C=N/n2nnnc2N)cc1[N+](=O)[O-]`, for which the z-score was 0.159.
Turning to `N#CCCn1cc(C(CC(=O)c2ccccc2)C(=O)O)c2ccccc21` (configuration not stated), the z-score was -0.0596.
On to `CSc1ccccc1NC(=O)Nc1ccc(F)c(Cl)c1`, for which the z-score is -0.197.
For `CC(C)NC(=O)Cn1c(=O)cnc2ccccc21`, the z-score was 0.171.
To `O=S(=O)(c1ccc(-c2nnc(SCc3nnc(-c4ccccc4)o3)o2)cc1)N1CCCC1` belongs 3.72 (active); to `COc1cc2c(cc1NC(=O)COc1ccc3ccccc3c1)oc1ccccc12`, -0.183; to `C=CCn1c(-c2cccc(OC)c2)n[nH]c1=S`, -0.21.
In the case of `COC(=O)c1ccc2nc(Nc3nc4ccc(F)cc4s3)sc2c1`, the z-score is 0.254.
With `O=C(OCc1ccc([N+](=O)[O-])cc1)C1CCN(S(=O)(=O)c2ccccc2)CC1`, the z-score was -0.136.
On to `CCOC(=O)NC(NC(=O)OCC)C(=O)c1ccccc1`, for which the z-score is -0.227.
Turning to `O=C(Nc1ccccc1)c1ccc(S(=O)(=O)N2CCCCC2)cc1`, the z-score is -0.0563.
Regarding `CCC1CCCCN1S(=O)(=O)c1ccc(C(=O)Nc2nnc(-c3cccs3)o2)cc1` (configuration not stated), the z-score was 0.233.
`CN(C(=O)c1ccccn1)c1nnc(-c2cnccn2)s1` gave a z-score of -0.729.
Regarding `S=c1[nH]cnc2scc(-c3ccccc3)c12`, the z-score was 13.1 (active).
Turning to `Nc1[nH]ncc1N=Nc1ccc(Cl)cc1`, the z-score is -0.104.
With `Cc1ccccc1N1C(=O)C(Oc2ccc(Cl)cc2)C1CNCCCOC(C)C` (configuration not stated), the z-score was determined as 2.95.
For `NS(=O)(=O)c1ccc(CCNC(=O)C2CCN(S(=O)(=O)c3cnc[nH]3)CC2)cc1`, the z-score is -0.00955.
As for `Cc1ccc2occ(-c3nn[nH]n3)c(=O)c2c1`, the z-score is 0.366.
Regarding `OCCNCCOc1ccccc1-c1ccccc1`, the z-score amounted to -0.00757.
As for `CCOC(=O)C1CCCN(Cc2nc(N)nc(Nc3ccc(Cl)cc3)n2)C1` (configuration not stated), the z-score was -0.508.
To `CC(C)(C)OC(=O)NCCc1nnc(SCC(N)=O)o1` belongs -0.0953; to `O=C(NCC(=O)N(Cc1ccco1)C(C(=O)NC1CCCC1)c1cccnc1)c1ccco1` (configuration not stated), 2.19.
As for `CCC(c1nnnn1Cc1ccccc1)N(Cc1ccco1)Cc1cc2cc(OC)ccc2[nH]c1=O` (configuration not stated), the z-score was -0.0441.
Turning to `Cc1c(C(=O)O)[nH]c2c1C(=O)CC(c1ccccc1)C2` (configuration not stated), the z-score was -0.21.
With `CC1(C)CC(=O)N(CC(=O)NC2CCCC2)c2ccccc2S1(=O)=O`, the z-score was -0.29.
The compound `O=C(CN1CCCCC1)Nc1cccc(Cl)c1Cl` registered a z-score of -0.108.
To `O=C(COc1ccccc1Cl)NC(=S)N1CCc2ccccc21` belongs 12.1 (active); to `CC(C)NS(=O)(=O)c1ccc(OCC(=O)Nc2ccc3c(c2)OCO3)c(Cl)c1`, 3.09 (active); to `O=C(COC(=O)c1ccc(Br)o1)Nc1cccc(S(=O)(=O)N2CCCCCC2)c1`, 0.698.
For the compound `S=c1[nH]nc(COc2ccc(Cl)cc2)n1C1CCCCC1`, the z-score is 1.31.
Turning to `COc1cc(C(=O)NCCc2ccc3c(c2)OCCO3)ccc1OCC(=O)N1CCOCC1`, the z-score was 0.0469.
With `COc1ccccc1N1CCN(CC(=O)Nc2cc(F)ccc2C)CC1`, the z-score amounted to 0.0403.
`CNc1nc(OCC(F)(F)F)nc(N2CCN(C34CC5CC(CC(C5)C3)C4)CC2)n1`: the z-score worked out at 0.418.
As for `O=C(Nc1ccc2c(c1)OCO2)c1noc2c1CCCCC2`, the z-score is 0.597.
Then `O=C(CSc1nnc(-c2cnccn2)n1Cc1ccco1)c1ccccc1`, with 2.15; and `Cc1[nH]n(-c2ccccc2)c(=O)c1S(=O)(=O)c1ccccc1`, with -0.642; and `CN(C)CCCNc1ncnc2c1cnn2-c1ccccc1`, with 0.0262.
Consider `COCCNc1ncnc2c1cnn2-c1ccc(Cl)cc1`, for which the z-score is 0.0016.
Compound `O=C(Nc1ccccc1N1CCCC1)c1ccco1` showed a z-score of -0.0103.
As to `COc1ccc(NC(=O)C2CCN(C(=O)c3ccccc3)CC2)c(OC)c1`, the z-score was -1.36.
For the compound `CCOc1ccc(N2C(=O)/C(=C/c3cc(OC)c(OC)c(OC)c3)N(CC(=O)OC)C2=S)cc1`, the z-score is 14.1 (active).
With `CCC(=O)N1CCN(c2ccccc2NC(=O)COc2ccccc2Cl)CC1`, the z-score was -1.24.
As for `Cc1cccc(-n2c(-c3csc(C)c3)n[nH]c2=S)c1`, the z-score is 0.189.
In the case of `c1ccc(-n2ncc3c(N4CCCCC4)ncnc32)cc1`, the z-score is -0.259.
With `O=C(CSc1nnc(-c2ccc(F)cc2)o1)Nc1ccccc1N1CCOCC1`, the z-score is -0.906.
To `Cc1cc2nc(-c3ccco3)cc(C(F)(F)F)n2n1` belongs 0.0437; to `COc1cc2[nH]c(=S)n(Cc3ccco3)c(=O)c2cc1OC`, -0.209; to `CC1CCN(c2cc(N3CCOCC3)c([N+](=O)[O-])cc2F)CC1`, 2.53.
`C=CCn1cc(/C=N/NC(=O)COc2cccc3cccnc23)c2ccccc21`: the z-score was -0.515.
`Cc1nc2ncnn2c(C)c1CCC(=O)Nc1csc(N)n1` displayed a z-score of -0.0552.
With `Cc1ccc(-c2nc3ncccc3o2)cc1NC(=O)Cc1ccc(Cl)cc1`, the z-score is 0.497.
With `CCCCCn1c(=O)[nH]c2cc(C(=O)N3CCN(CC)CC3)ccc2c1=O`, the z-score came out at 0.0715.
With `COc1ccc(C/C(C)=N/NC(=S)Nc2ccccc2)cc1`, the z-score is 5.19 (active).
Then `O=C(Nc1ccc(Br)cc1F)C1CCCO1` (configuration not stated), with -0.0425; and `COc1ccc(S(=O)(=O)n2nc(C)cc2C)c(C)c1C`, with -0.246.
For the compound `CCCn1c(SCC(=O)/C(C#N)=C(\C)N)n[nH]c1=O`, the z-score amounted to -0.649.
With `CCOC(=O)c1c(-c2ccc(C)o2)csc1NC(=O)CSc1nnc(C)s1`, the z-score is -1.11.
Consider `O=C1Nc2ccccc2S/C1=C/Nc1cccc(Cl)c1`, for which the z-score is -0.29.
On to `Cc1ccc(C)c(OCC(O)CN2CCC(CN3C(=O)c4cccc5cccc(c45)C3=O)CC2)c1` (configuration not stated), for which the z-score was -0.000796.
As for `CCCOc1ccc(CSc2nc3ccccc3[nH]2)cc1`, the z-score is 1.22.
`Cc1cc(C)cc(NS(=O)(=O)c2ccc3oc(=O)ccc3c2)c1` showed a z-score of 2.23.
`CCCC(=O)Nc1ccc(NC(=O)C23CC4CC(CC(C4)C2)C3)cn1`: the z-score is 5.76 (active).
For the compound `CC(C)c1ccccc1NC(=S)NN(Cc1ccccc1)c1ccccc1`, the z-score is -0.164.
As to `COc1ccc(C)cc1NC(=O)C(=O)NNC(=O)c1ccco1`, the z-score is 4.89 (active).
For `Cc1ccc(C2(C)NC(=O)N(CC(=O)Nc3c(C)n(C)n(-c4ccccc4)c3=O)C2=O)cc1` (configuration not stated), the z-score turned out to be -0.208.
Compound `COc1ccc(/C=c2\s/c(=C/C(=O)c3ccc(C)cc3)[nH]c2=O)cc1OC` returned a z-score of 0.46.
With `O=C(Nc1nc(=O)c2ccccc2s1)c1ccc(Cl)cc1`, the z-score was 14.9 (active).
Then `CCOC(=O)C(C)Sc1nnc(Cc2cc(=O)[nH]c(=O)[nH]2)n1-c1ccc(OCC)cc1` (configuration not stated), with 0.465.
In turn, `Cc1[nH]c2ccccc2c1/C=N/NC(=O)c1cc(-c2cccs2)[nH]n1` returned a z-score of -0.101.
To `Cc1ccc(S(=O)(=O)N2CC(O)CC2C(=O)Nc2ccc3c(c2)CCC3)cc1` (configuration not stated) belongs 2.07; to `COc1cc(CCN2C(=O)c3cccc4cccc(c34)C2=O)c(S(=O)(=O)N2CCCCCC2)cc1OC`, -0.297.
Compound `Cn1c(/C=N/NC(=O)c2ccccc2)nc2ccccc21` returned a z-score of 0.298.
Then `CN(C)c1ccc(/C=C/C(=O)c2ccccc2)cc1[N+](=O)[O-]`, with -0.207; and `O=C(Cn1cc2c(n1)CCCCC2)Nc1c(F)c(F)cc(F)c1F`, with 0.762; and `N#C/C(=C\c1c(N(Cc2ccccc2)Cc2ccccc2)nc2ccccn2c1=O)C(N)=O`, with -1.96.
Consider `O=c1c(O)c(-c2cccs2)oc2ccc(Cl)cc12`, for which the z-score is 14.1 (active).
Regarding `O=C(COc1ccccc1)NC(=S)Nc1cccc([N+](=O)[O-])c1`, the z-score was 11.8 (active).
In the case of `O=C(NCc1cccnc1)/C(=N\O)c1ccccc1`, the z-score came to 2.02.
To `CCc1ccc(-c2nc(CN3CCC(C(=O)NCCc4ccc(OC)c(OC)c4)CC3)c(C)o2)cc1` belongs 0.471; to `O=C(NCc1cccnc1)c1ccc2c(=O)n(CCCN3CCCC3=O)c(=S)[nH]c2c1`, -0.116; to `Cc1cc(N2CCCCC2)nc2ccc(NC(=O)c3ccc(Br)o3)cc12`, -1.58.
The compound `COn1c(=O)c(-c2ccc(Cl)cc2)[n+]([O-])c2ccccc21` returned a z-score of -0.503.
To `CC1SC(c2ccccc2Cl)NC1=O` (configuration not stated) belongs -0.0543; to `C=CCOc1cccc(C2/C(=C(/O)c3ccccc3)C(=O)C(=O)N2CCN2CCOCC2)c1` (configuration not stated), -0.193.
Consider `Cc1cc(C)cc(NC(=O)CN(C)S(=O)(=O)c2cnc[nH]2)c1`, for which the z-score was -0.129.
On to `COc1ccc2cc(C(c3nnnn3C3CCCCC3)N3CCCCCC3)c3nnnn3c2c1` (configuration not stated), for which the z-score is -0.929.
With `CCCCCOC(=O)Cn1c(N2CCOCC2)nc2c1c(=O)[nH]c(=O)n2C`, the z-score was -0.228.
Then `COc1ccc(Cl)cc1C(=O)NNC(=S)NC(=O)c1cc(-c2ccccc2)nc2ccccc12`, with 1.06.
As to `CCN(c1ccccc1)S(=O)(=O)c1cc(C(=O)Nc2ccc(F)c(F)c2)ccc1F`, the z-score is -0.178.
As to `C/C(=N\NC(=O)c1ccc(Cl)c(Cl)c1)c1cccc(NC(=O)C(C)C)c1`, the z-score came out at 0.0284.
Regarding `O=C(COC(=O)c1cn(-c2ccccc2)nc1-c1ccccc1)c1ccc([N+](=O)[O-])cc1`, the z-score was -0.413.
To `CN(Cc1ccc(-n2cccn2)cc1)C(=O)c1cnn2c1NC(c1ccco1)CC2C(F)(F)F` (configuration not stated) belongs -0.35; to `Cc1c(C2Nc3ccccc3C(=O)N2O)cnn1C` (configuration not stated), 0.189.
Then `O=c1c2ccccc2[nH]c(=S)n1CCCN1CCN(C2CCCCC2)CC1`, with 10.2 (active); and `CCc1ccccc1NC(=O)CSc1ncn[nH]1`, with -0.0941.
Regarding `O=C(Nc1ccc2c3c(cccc13)CC2)c1ccco1`, the z-score turned out to be 0.0277.
To `Cc1ccc(OC(=S)Nc2ccccc2)c(C)c1` belongs 3.2 (active); to `COc1ccc(OC)c(C2c3c(oc4ccccc4c3=O)C(=O)N2CCCN(C)C)c1` (configuration not stated), -0.648.
For `Cc1noc(/C=C/N(C)C)c1S(=O)(=O)N1CCCC(C(=O)NC2CCCCC2)C1` (configuration not stated), the z-score is -0.19.
For `Cc1c(C(=O)OCC(=O)N2CC(C)OC(C)C2)oc2ccc(Br)cc12` (configuration not stated), the z-score was -0.32.
Then `COc1ccccc1NC(=O)c1cc(C(=O)Nc2ccccc2OC)cc(N2C(=O)CCC2=O)c1`, with 4.66 (active); and `CCCc1nc(SCC(=O)Nc2nnc(CC)s2)c2c(C)c(C)sc2n1`, with -0.42.
Then `COc1ccccc1NCC(=O)N/N=C(\C)c1ccc(Br)s1`, with -0.279; and `CCCc1cc(-c2n[nH]c(C(=O)OCC)c2-c2cscn2)c(O)cc1O`, with -0.373.
For the compound `CCOc1ccccc1CNS(=O)(=O)c1ccc2c(c1)oc(=O)n2C`, the z-score was found to be -0.853.
